# Records with an inconclusive call do not appear. A number with no mark means an inactive call. Calls follow the shape of the dose curve; as a rule, active = well fitted curve in the direction sought with a large enough effect; inconclusive = small, poorly fitted or top-dose-only effect, or effect the other way, or another doubt; inactive = no such curve, though single readings can be large or run the other way.
# Test: Cell Viability Secondary Assay to Characterize qHTS Inhibitors of the Interaction of Thyroid Hormone Receptor and Steroid Receptor Coregulator 2
# Conditions: cell viability counter-screen, qHTS titration; series mostly up to 29.9 µM; activity change, negative = cytotoxicity: at the top concentration
# Outline: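 WRO human follicular thyroid carcinoma cells stably expressing TRbeta and a TRE-luciferase reporter, treated with compounds plus 100nM T3 (final) for 16 h at 37 C. Viability read as ATP content by CellTiter-Glo luminescence.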
row,SMILES,"activity change, negative = cytotoxicity"
1,CCOc1ccc(NC(=O)C(c2ccccn2)N(C(=O)CCl)c2ccc(F)cc2)cc1 (centres undefined),-6.25%
2,CCN(C(=O)C1CCCN(c2ncnc3onc(-c4ccc(F)cc4)c23)C1)c1ccccc1 (centres undefined),-2.77% [at 59.9 µM]
3,CCC(C)NC(=O)COC(=O)c1csc2c1CCCC2 (centres undefined),-0.105%
4,Cc1nc2c3cc(F)ccc3n(Cc3ccccc3F)c2s1,-26.7%
